A short description of assay [1]: NCI Yeast Anticancer Drug Screen. Data for the rad50 strain (AID 155).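 Further: 0% = growth of vehicle-only cultures of the same strain.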 As to conditions: S. cerevisiae rad50 strain growth inhibition, stronger effect = higher value. The method, boiled down:
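Genetically altered yeast (DNA repair pathway); compound treatment; growth inhibition vs vehicle ctrl.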

A short description of assay [2]: NCI Yeast Anticancer Drug Screen. Data for the mec2-1 strain (AID 157). To be noted: S. cerevisiae mec2-1 strain, stronger effect = higher value. The procedure, abridged:
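Test agents were screened against the mec2-1 yeast strain, with defined DNA repair or cell cycle alteration. Growth was scored as inhibition against vehicle-only controls.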

Assay [3] can be described thus: NCI Yeast Anticancer Drug Screen. Data for the sgs1 mgt1 strain (AID 161).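 Further: 0% = growth of cultures given vehicle only.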 To be noted: S. cerevisiae sgs1 mgt1 strain, stronger effect = higher value. The procedure, abridged:
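Inhibition of yeast growth, normalised to vehicle-treated controls, is reported for a strain bearing genetic alterations in DNA damage repair.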

Assay [4] is described as follows: NCI Yeast Anticancer Drug Screen. Data for the cln2 rad14 strain (AID 165).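 Further: 0% = growth equal to vehicle treated cultures.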 To be noted: S. cerevisiae cln2 rad14 strain, stronger effect = higher value. The method, boiled down: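 Growth of compound-exposed yeast (cln2 rad14 genotype) measured and expressed as inhibition relative to vehicle.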
Assay [5] can be described thus: NCI Yeast Anticancer Drug Screen. Data for the bub3 strain (AID 167). As to conditions: S. cerevisiae bub3 mutant strain, stronger effect = higher value. The method, boiled down: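 Yeast carrying a defined mutation is treated with each compound, and growth is compared with that of vehicle-exposed cells to give inhibition.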
Assay [6] is described as follows: NCI Yeast Anticancer Drug Screen. Data for the mlh1 rad18 strain (AID 175). To be noted: S. cerevisiae mlh1 rad18 strain growth inhibition, stronger effect = higher value. The method, boiled down:
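In this whole-cell yeast screen, a strain with altered DNA damage repair is challenged with compound, and its growth is measured against matched vehicle-treated controls.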

Setting [7] is: at 5.0 µM (retest, dose inferred, filed as 0.5).
The mark [8] stands for this setting: at 50.0 µM (retest, dose inferred, filed as 5.0).

The structures appear in SMILES notation. About 79,000 compounds went through this panel and 15% of them were active in at least one assay; those are over-represented in the sample as a whole. Unmarked numbers belong to inactive results. Calls of active or inactive are those of the source. No stated cut-off is given here; in the data, active means growth inhibition above about 70%; inactive means the rest.

For the compound `COc1ccc(C2=NN(c3ccccc3)C[N+](c3ccc(OC)cc3)=N2)cc1`, the growth inhibition in assay [1] (setting [7]) is 22%; in assay [1] (setting [8]), 72% (active); in assay [1] (at 50.0 µM), 96.5% (active); in assay [2] (setting [7]), -7%; in assay [2] (setting [8]), 51%; in assay [2] (at 50.0 µM), 97.5% (active). Further, the growth inhibition in assay [3] (setting [7]) is 9%; in assay [3] (setting [8]), 48%; in assay [3] (at 50.0 µM), 97.7% (active); in assay [4] (setting [7]) it was 10%; in assay [4] (setting [8]), 96% (active); in assay [4] (at 50.0 µM), 96.4% (active). Besides, the growth inhibition in assay [5] (setting [7]) was -10%; in assay [5] (setting [8]), 99% (active); in assay [5] (at 50.0 µM), 97.7% (active); in assay [6] (setting [7]), 6%; in assay [6] (setting [8]), 84% (active); in assay [6] (at 50.0 µM), 96.8% (active).

With `CCCCCCCCCc1cccc(N2C(N)=NC(N)=NC2(C)C)c1`, the growth inhibition in assay [1] (setting [7]) is 99% (active); in assay [1] (setting [8]), 88% (active); in assay [1] (at 50.0 µM) it was 99.3% (active); in assay [2] (setting [7]) it was 100% (active); in assay [2] (setting [8]), 28%; in assay [2] (at 50.0 µM), 99.6% (active). Besides, the growth inhibition in assay [3] (setting [7]) is 99% (active); in assay [3] (setting [8]), 42%; in assay [3] (at 50.0 µM), 99.6% (active); in assay [4] (setting [7]) it was 99% (active); in assay [4] (setting [8]) it was 19%; in assay [4] (at 50.0 µM) it was 99% (active). Further, the growth inhibition is 98% (active) in assay [5] (setting [7]); 12% in assay [5] (setting [8]); 99.4% (active) in assay [5] (at 50.0 µM); 99% (active) in assay [6] (setting [7]); 29% in assay [6] (setting [8]); 99.4% (active) in assay [6] (at 50.0 µM).

Regarding `CC(=O)Nc1cc(Cl)c2c(c1)C(=O)c1ccccc1-2`, the growth inhibition in assay [1] (setting [7]) was 64%; in assay [1] (setting [8]) it was 82% (active); in assay [1] (at 50.0 µM), 91.8% (active); in assay [2] (setting [7]), 34%; in assay [2] (setting [8]), 61%; in assay [2] (at 50.0 µM), 14.6%. Besides, the growth inhibition was 43% in assay [3] (setting [7]); 77% (active) in assay [3] (setting [8]); 35.6% in assay [3] (at 50.0 µM); 24% in assay [4] (setting [7]); 35% in assay [4] (setting [8]); -23.4% in assay [4] (at 50.0 µM). The growth inhibition in assay [5] (setting [7]) is 14%; in assay [5] (setting [8]) it was 38%; in assay [5] (at 50.0 µM), 19.1%; in assay [6] (setting [7]), 41%; in assay [6] (setting [8]), 79% (active); in assay [6] (at 50.0 µM) it was 33%.

Regarding `CSc1c(C)n([O-])c2cc(Cl)c(Cl)cc2[n+]1=O`, the growth inhibition was 20% in assay [1] (setting [7]); 94% (active) in assay [1] (setting [8]); 79.8% (active) in assay [1] (at 50.0 µM); 14% in assay [2] (setting [7]); 93% (active) in assay [2] (setting [8]); 86% (active) in assay [2] (at 50.0 µM). Also, the growth inhibition was 24% in assay [3] (setting [7]); 99% (active) in assay [3] (setting [8]); 85.4% (active) in assay [3] (at 50.0 µM); 17% in assay [4] (setting [7]); 87% (active) in assay [4] (setting [8]); 64.4% in assay [4] (at 50.0 µM). Besides, the growth inhibition in assay [5] (setting [7]) is 24%; in assay [5] (setting [8]) it was 96% (active); in assay [5] (at 50.0 µM) it was 79.2% (active); in assay [6] (setting [7]) it was 23%; in assay [6] (setting [8]) it was 97% (active); in assay [6] (at 50.0 µM), 92.3% (active).

For the compound `Oc1ccc(-c2nnc(-c3ccc(Cl)cc3Cl)o2)cc1`, the growth inhibition is 6% in assay [1] (setting [7]); 80% (active) in assay [1] (setting [8]); 54.6% in assay [1] (at 50.0 µM); 2% in assay [2] (setting [7]); 82% (active) in assay [2] (setting [8]); 50.8% in assay [2] (at 50.0 µM). Besides, the growth inhibition in assay [3] (setting [7]) was 0%; in assay [3] (setting [8]), 85% (active); in assay [3] (at 50.0 µM) it was 54.2%; in assay [4] (setting [7]), 2%; in assay [4] (setting [8]) it was 86% (active); in assay [4] (at 50.0 µM), 74.4% (active). Besides, the growth inhibition in assay [5] (setting [7]) was 17%; in assay [5] (setting [8]), 91% (active); in assay [5] (at 50.0 µM) it was 47.5%; in assay [6] (setting [7]), -2%; in assay [6] (setting [8]) it was 76% (active); in assay [6] (at 50.0 µM), 51.8%.

On to `Oc1cc(F)cc2cccnc12`, for which the growth inhibition in assay [1] (setting [7]) was 43%; in assay [1] (setting [8]), 92% (active); in assay [1] (at 50.0 µM) it was 92.3% (active); in assay [2] (setting [7]), 46%; in assay [2] (setting [8]) it was 91% (active); in assay [2] (at 50.0 µM) it was 94.3% (active). For the same compound, the growth inhibition in assay [3] (setting [7]) is 99% (active); in assay [3] (setting [8]), 99% (active); in assay [3] (at 50.0 µM), 94.1% (active); in assay [4] (setting [7]), 88% (active); in assay [4] (setting [8]), 100% (active); in assay [4] (at 50.0 µM), 92.5% (active). Further, the growth inhibition was 100% (active) in assay [5] (setting [7]); 100% (active) in assay [5] (setting [8]); 93.3% (active) in assay [5] (at 50.0 µM); 42% in assay [6] (setting [7]); 99% (active) in assay [6] (setting [8]); 91.3% (active) in assay [6] (at 50.0 µM).

On to `Cc1c(N=Nc2ccc(Cl)cc2)c(-c2ccccc2)n(C2OC(CO)C(O)C(O)C2O)c(=S)c1C#N` (stereo not given), for which the growth inhibition was -9% in assay [1] (setting [7]); 89% (active) in assay [1] (setting [8]); 96.6% (active) in assay [1] (at 50.0 µM); -13% in assay [2] (setting [7]); 96% (active) in assay [2] (setting [8]); 97.2% (active) in assay [2] (at 50.0 µM). The growth inhibition in assay [3] (setting [7]) is 18%; in assay [3] (setting [8]), 48%; in assay [3] (at 50.0 µM) it was 97.5% (active); in assay [4] (setting [7]), 18%; in assay [4] (setting [8]), 95% (active); in assay [4] (at 50.0 µM), 97.1% (active). The growth inhibition in assay [5] (setting [7]) is -2%; in assay [5] (setting [8]), 95% (active); in assay [5] (at 50.0 µM), 97.3% (active); in assay [6] (setting [7]), -7%; in assay [6] (setting [8]), 96% (active); in assay [6] (at 50.0 µM), 97.4% (active).

Regarding `Oc1cccc2ccc(SSc3ccc4cccc(O)c4n3)nc12`, the growth inhibition in assay [1] (setting [7]) is 99% (active); in assay [1] (setting [8]) it was 95% (active); in assay [1] (at 50.0 µM), 92.2% (active); in assay [2] (setting [7]), 100% (active); in assay [2] (setting [8]), 95% (active); in assay [2] (at 50.0 µM), 95.7% (active). Moreover, the growth inhibition in assay [3] (setting [7]) is 94% (active); in assay [3] (setting [8]), 95% (active); in assay [3] (at 50.0 µM), 93% (active); in assay [4] (setting [7]), 85% (active); in assay [4] (setting [8]), 87% (active); in assay [4] (at 50.0 µM) it was 74.8% (active). The growth inhibition in assay [5] (setting [7]) is 96% (active); in assay [5] (setting [8]) it was 95% (active); in assay [5] (at 50.0 µM), 90.5% (active); in assay [6] (setting [7]), 93% (active); in assay [6] (setting [8]), 93% (active); in assay [6] (at 50.0 µM) it was 93.3% (active).

Consider `CCCCCCCCN(CCCCCCCC)CC(O)c1cc2c(c3ccccc13)CCCC2` (stereo not given), for which the growth inhibition in assay [1] (setting [7]) is 10%; in assay [1] (setting [8]), 95% (active); in assay [1] (at 50.0 µM) it was 99.2% (active); in assay [2] (setting [7]) it was 8%; in assay [2] (setting [8]), 96% (active); in assay [2] (at 50.0 µM) it was 99.4% (active). The growth inhibition in assay [3] (setting [7]) is 25%; in assay [3] (setting [8]) it was 96% (active); in assay [3] (at 50.0 µM) it was 99.3% (active); in assay [4] (setting [7]), 13%; in assay [4] (setting [8]), 94% (active); in assay [4] (at 50.0 µM), 99.2% (active). Also, the growth inhibition was 28% in assay [5] (setting [7]); 95% (active) in assay [5] (setting [8]); 98.8% (active) in assay [5] (at 50.0 µM); 11% in assay [6] (setting [7]); 96% (active) in assay [6] (setting [8]); 98.8% (active) in assay [6] (at 50.0 µM).

Turning to `CC(C(O)Cc1ccccc1)N(C)N=Nc1ccc([N+](=O)[O-])cc1` (stereo not given), the growth inhibition in assay [1] (setting [7]) is 35%; in assay [1] (setting [8]), 84% (active); in assay [1] (at 50.0 µM) it was 64.3%; in assay [2] (setting [7]), 18%; in assay [2] (setting [8]) it was 59%; in assay [2] (at 50.0 µM) it was 61.6%. Besides, the growth inhibition in assay [3] (setting [7]) was 24%; in assay [3] (setting [8]), 91% (active); in assay [3] (at 50.0 µM) it was 85.7% (active); in assay [4] (setting [7]) it was 21%; in assay [4] (setting [8]) it was 86% (active); in assay [4] (at 50.0 µM), 28.3%. The growth inhibition in assay [5] (setting [7]) was 23%; in assay [5] (setting [8]) it was 92% (active); in assay [5] (at 50.0 µM) it was 72.7% (active); in assay [6] (setting [7]), 51%; in assay [6] (setting [8]) it was 89% (active); in assay [6] (at 50.0 µM), 78.5% (active).

The record behind these values is PubChem BioAssay (NCI).
